The record followed here is the supplement of paper PMC11417369.

Over roughly 25,000 sequences, “ln(normalized median fluorescence intensity)” has its median near 7.1; the highest 2% begin near 10. The entries come from a sample that favours the highest values as a whole.

For this assay, the system named is PfSIP2 AP2 domain 1 (GST-tagged). In words: gcPBM binding intensity (ln(normalized median fluorescence intensity)); higher = stronger DNA binding. The method in brief: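 Using an Agilent 4 × 180k array, primer-extended double-stranded 36-bp intergenic genomic probes and negative controls were exposed for 1 h to GST-fused P. falciparum DNA-binding domains expressed in E. coli. Binding was carried out in 1× PBS with 1% milk, 0.2 mg/ml BSA, 0.5% salmon testes DNA and 0.03% Triton X-100, and protein was detected with Alexa488 anti-GST antibody and a 488 nm scan. Binding intensity is the highest Masliner-normalised natural-log median intensity across replicate spots of either probe orientation.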
Take “GTATAATTATGTGCACGTACATATTTTATTATATAT [XGTACX_site8586]”: the “gcPBM binding intensity (ln)” value stood at 9.21.
Next, “ATATAGGTAAAAAGTATACACACGTTGACACATTCT [CACACA_site1199]”: 6.95; “GAAATTTCCCATATTACACACATACTATGATATATA [CACACA_site5987]”: 7.12; “GTAGTGGTTGAATATACACACATATATAAATAAATA [CACACA_site7282]”: 7.
With ATTATTTGATTAAAGGTGCAAGGATAATAATAAAAC the figure was 10.3; with “TGAACATTATAGAAAAGTACTTAGTTTTTAAAAAGA [XGTACX_site6864]”, 7; with “ATAATGAAGACTTTTTTACACACTTCATATATTATA [CACACA_site8630]”, 6.96.
Next, “AAAAATATAAACTGCACACACACAAAAAAAGAAAAA [CACACA_site648]”: 7.25; “ATATGTATGTATTTATTATTGTGCATTGTATTTATA [CACACA_negctrl_site664]”: 7.44.
With TAATATATATATATGGTGCATTTAATTTATATATAA, the “gcPBM binding intensity (ln)” value turned out to be 10.8.
As for ACATATAATAAAATAGTGCATTGTTAGTTTTATATA, the “gcPBM binding intensity (ln)” value turned out to be 9.85.
With “CGTTATATAATAAAGGTGCATAGATATATCATTATA [GTGCAC_site9774]” the figure was 10.5; with “TGTACACCCAGAAATGCACACACATATATATATATA [CACACA_site8716]”, 9.53.
With “ATAATAAAAAAAATTAGTACATATATAAATATAAAT [XGTACX_site1937]” the figure was 6.85.
With “ATAATATTCGAGTGTGCACACAAACATACATATATA [CACACA_site3396]” the figure was 8.79; with “TATAATAATATTATAGTGCATATTATTTATATATAA [GTGCAC_site9820]”, 8.67.
As to “ATCATATTTATATTGGTGCATTATGCATGAAATTTA [GTGCAC_site9571]”, the “gcPBM binding intensity (ln)” value worked out at 9.94.
Next, “TATATATTAATCAAAGTGCAATAATAAAATAAAAGT [GTGCAC_site9490]”: 8.38; “TTATATTTATATTTATGTACATATTTTGTGTGAAAA [XGTACX_site2367]”: 7.27; “TTATATATTTATATATGTACACATTTTACCATTTTT [XGTACX_site2142]”: 6.9.
With “TTAATATAATTAAAATGTACTTATTTGTAAACATTA [XGTACX_site6313]” the figure was 6.78; with “GAATGTCTAATTTTGATGCACACTTTTGTGCAATTA [CACACA_site2902]”, 8.6; with “TAATTATAATAATAACGTACATATATAAAATGGTGA [XGTACX_site8434]”, 7.21.
With “TGAATTATAAATTATAGTACTTTATAATATGAACAT [XGTACX_site2317]” the figure was 6.81.
Turning to “ATATATATATTTATATTTATATGTAAATATCAACGT [TGCATGCA_negctrl_site32]”, the “gcPBM binding intensity (ln)” value was found to be 8.59.
On to “TATATACACATTTTTATACACACTTGTTTTATAAAA [CACACA_site8139]”, for which the “gcPBM binding intensity (ln)” value came out at 7.16.
For ATATATCATATTATAGTGCATTTATAATAATATTAT, the “gcPBM binding intensity (ln)” value turned out to be 9.33.
Next, AAAAAAAAGTTGTAAGTGCATGTATATAATAATATT: 8.08.
Next, “TTATTTTATTTTTTTGTGCACATATATATTTATAAA [GTGCAC_site9615]”: 9.43; “TCCTATGATGATGATAGTACATATGAGTTCAAAAAA [XGTACX_site273]”: 6.81; “GTATGAAAAAAAATATGTACACATATATATTTGGTA [XGTACX_site6309]”: 7.07.
Next, “ATATTTAAAGAATAAGTGCAAAATGTAATTAATTTT [GTGCAC_site9901]”: 7.91.
For ATATTTTATATAATAGTGCAAATAATATTAAATAAT, the “gcPBM binding intensity (ln)” value was 8.4.
Next, “ATTAACTATCATAACACACACAGTAGACATATTTTT [CACACA_site1822]”: 7.04.
With “ATAAAACGTACAATGGTGCATATAAATAATATATAT [GTGCAC_site9960]” the figure was 10.8; with “AAAAAAAAAAAAAGAACACACACAGTGCACATTCGG [CACACA_site8163]”, 10.6.
Next, “ATATATATATATGCATGTACATATATTTGTTATATC [XGTACX_site3197]”: 9.3.
For the sequence “TAAAAGAAATAATATACACACATATATAAAAATAAA [CACACA_site1329]”, the “gcPBM binding intensity (ln)” value was found to be 6.86.
With “CATATAAAAATATATGCACACAAATAAAAAATTATA [CACACA_site9210]” the figure was 7.29; with “ATAAAAAGGAGACACACACACACACGCATATTTATA [CACACA_site6551]”, 7.08.
Next, “ACATATCGGGTGCATTAACACACATTTATTTGAATA [CACACA_site8736]”: 11.6; “TTTTATTTTCGATGATGTACATTAAATTATACAGTA [XGTACX_site6053]”: 7.01; “TTCCTGTTAATTACAACACACAATTTTTATTTTATG [CACACA_site779]”: 7.16.
Next, “AACTTTTTACAAACAGGTACGCATATATATATATAT [XGTACX_site5081]”: 8.9; “ATATATATATTTATAGTGCATTTATATTAAAATATC [GTGCAC_site9818]”: 8.92; AAAATTATTTAGTAAGTGCAAAAAAAAAAAAAAAAA: 8.21.
As for “TAATATAATCTGAGTGCACACAAATAAATAAACATA [CACACA_site8032]”, the “gcPBM binding intensity (ln)” value was determined as 10.3.
With “CTATAATAACATAACACACACATGTATTTATAGGTG [CACACA_site6298]” the figure was 7.05.
For “AATATAATATAATGCACACATAAACAAAAAAAAAAT [CACACA_site1304]”, the “gcPBM binding intensity (ln)” value was 7.53.
Next, “ACACTTAAATATTGTTGTACAAAATGATAAAATGTA [XGTACX_site4588]”: 7.13; “AGCTATATAAATAATACATGCATTGTTCAGGTATTT [TGCATGCA_site964]”: 6.83.
